# Assay outcomes deposited in PubChem BioAssay by National Center for Advancing Translational Sciences (NCATS).
# Rab9 prom act: Rab9 promoter activation; hit rate 2.8% among 320,000; Potency, µM (doses to about 9.22 µM), hits mostly activators; Huh7 Rab9 promoter-luciferase reporter, luminescence, 24 h; further: nearly all actives have a fitted effect of over 60% in size
#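 Huh7 cells stably carrying Rab9 promoter–luciferase reporter, plated 1500 cells/well, compound added after 2 h and incubated 24 h at 37 °C; luciferase luminescence then read after 10 min with detection reagent.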
# SMN2 splice up: SMN2 splice variant enhancement | HEK293 SMN2-luciferase splicing reporter, luminescence, 30-36 h | Potency, µM (highest dose often 46.1 µM), hits mostly activators | hit rate 2.8% among 210,000; further: nearly all actives have a fitted effect of over 55% in size
#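 qHTS luciferase splicing reporter: luminescence rises when SMN2 exon 7 is included in transfected HEK293 cells. Compound exposure lasted 30-36 h at 37C, with 4.5 mM final sodium butyrate as control, followed by a ONE-Glo read.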
# ELG1 genotoxic: inducers of genotoxicity in HEK293T ELG1-luciferase cells; HEK293T ELG1-luciferase reporter, luminescence, 16 h; Potency, µM (doses to about 46 µM), actives largely listed as activators; hit rate 1.3% among 330,000; AID 504466; further: nearly all actives have a fitted effect of over 60% in size
#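 Reporter readout depends on ELG1 protein level, which increases with genetic stress. After 16 hr compound exposure at 37 °C, luciferase activity was quantified using ONE-Glo.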
# NPC1 promoter act: NPC1 promoter activation. Potency, µM (highest dose often 9.22 µM), usual class: activators. AID 485313. hit rate 2.4% among 320,000. Huh7 NPC1 promoter luciferase reporter, 24 h; further: nearly all actives have a fitted effect of over 60% in size
#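 Stably transfected Huh7 (NPC1 promoter→luciferase), 1500 cells/well in Opti-MEM + 10% FBS, 2 h settle, then compound 24 h at 37 °C. Luminescence after 10 min with Amplite reagent.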
# FLuc counter: counter-screen for miR-21 project: firefly luciferase inhibitors or activators; Potency, µM (series often up to 57.5 µM), most hits filed as inhibitors; AID 588342; P08659; hit rate 6.9% among 360,000; purified FLuc, Km substrates, luminescence inhibition; further: nearly all actives have a fitted effect of over 55% in size
# Target sequence (P08659 whole entry, looked up): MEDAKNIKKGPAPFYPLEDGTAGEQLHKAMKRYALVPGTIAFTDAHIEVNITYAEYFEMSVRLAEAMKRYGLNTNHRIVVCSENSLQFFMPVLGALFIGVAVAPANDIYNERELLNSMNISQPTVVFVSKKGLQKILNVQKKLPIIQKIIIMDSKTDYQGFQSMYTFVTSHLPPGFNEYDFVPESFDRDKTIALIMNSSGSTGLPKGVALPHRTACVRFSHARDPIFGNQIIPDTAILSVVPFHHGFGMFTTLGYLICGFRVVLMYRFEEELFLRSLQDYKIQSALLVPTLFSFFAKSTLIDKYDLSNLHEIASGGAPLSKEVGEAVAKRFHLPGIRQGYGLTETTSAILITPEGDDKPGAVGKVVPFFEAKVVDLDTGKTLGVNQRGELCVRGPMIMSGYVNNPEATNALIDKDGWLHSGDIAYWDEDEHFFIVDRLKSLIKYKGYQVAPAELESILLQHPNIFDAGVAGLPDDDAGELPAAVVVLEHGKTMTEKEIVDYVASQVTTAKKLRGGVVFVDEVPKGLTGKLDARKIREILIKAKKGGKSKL
#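 Biochemical qHTS of compounds, final roughly 60 µM downward over six points, against 10 nM purified firefly luciferase using Km concentrations of substrates (10 uM D-luciferin, 10 uM ATP) in Tris acetate pH 7.5 buffer; luminescence output.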
# Hits are given with their value; – = inactive; ? = inconclusive; · = no result given; [ ] = another dose, or the depositor's remark. This is a sample that favours compounds with a hit; in the whole collection about 7.5% have one here. The call rests on the fitted dose curve; in most records, active means well fitted curve in the direction sought with a large enough effect; inconclusive means small, poorly fitted or top-dose-only effect, or another doubt; inactive means no such curve, though single readings can be large; an effect the other way counts as inactive or inconclusive.
SMILES,Rab9 prom act,SMN2 splice up,ELG1 genotoxic,NPC1 promoter act,FLuc counter
Cc1cccc(NC(=O)Nc2ccc(C)cc2Br)c1,?,12.6µM,?,?,?
CC(c1ccccc1)C1CC(=O)N(c2ccccc2)C1=O (configuration not stated),–,·,–,–,–
O=C(NCCc1c[nH]c2ccccc12)c1ccc2c(c1)OCO2,1.3µM,·,?,1.1µM,6.7µM
Cc1cc(C(=O)Cn2nc(C(=O)O)c3ccccc3c2=O)c(C)n1-c1ccc(F)cc1,–,?,?,–,2.7µM
Cc1ccc(C(=O)Nc2ccc3c(c2)C(=O)NC3=O)cc1,–,·,–,–,?
CC(C)c1ccc(OCC(=O)Nc2ccncc2)cc1,–,·,–,–,5.36µM
Cc1ccc(NC(=S)NNC(=O)c2cccc([N+](=O)[O-])c2)cc1Cl,–,·,–,–,19µM
Cc1cc(C)cc(Oc2ccc(-c3nnc(-c4ccccc4)o3)cc2[N+](=O)[O-])c1,–,–,–,–,–
OC1(c2cccc(C(F)(F)F)c2)CCN(c2ccc(-c3ccccc3)nn2)CC1,1.4µM,?,–,3.2µM,–
O=C(Nc1nc(-c2cccs2)cs1)c1cccc(S(=O)(=O)N2CCCCCC2)c1,?,–,–,–,15.1µM
CC(=O)N(c1nnc(-c2cccc(C)c2)s1)C1CCCC1,?,·,–,?,23.9µM
CCn1c(O)c(/C=C2\C=Nc3ccccc32)sc1=Nc1ccc(C)cc1,–,–,–,–,–
Cc1ccsc1C(=O)OCC(=O)c1ccc(OC(F)F)cc1,?,·,–,–,1.1µM
O=C(O/N=C1\CCS(=O)(=O)c2sccc21)c1c(F)cccc1F,–,–,–,–,4.8µM
Cc1c(C(=O)O)cccc1-c1ccc(C=O)o1,–,?,–,–,?
CCN(c1ccccc1)S(=O)(=O)c1nnc(NC(=O)CC(C)C)s1,–,·,–,–,–
COc1ccc(NC(=O)/C(C#N)=C\c2ccc(-c3cccc(C(=O)O)c3C)o2)cc1,–,·,–,–,8.49µM
CC(=O)Nc1cccc(NC(=O)c2ccc(COc3ccccc3)cc2)c1,2.8µM,·,15µM,2.8µM,2.1µM
O=C(Nc1ccc2c(c1)OCCO2)c1ccccc1,0.794µM,·,3.66µM,0.447µM,3.38µM
CCOC(=O)c1cnn(-c2cc(C)nc3c(-c4ccccc4)c(C)nn23)c1N,–,–,–,–,–
COc1ccc2cc3cc(C(=O)Nc4ccccc4C)oc3nc2c1,·,–,·,·,–
CC(=O)Nc1nc(C)c(-c2csc(Nc3ccccn3)n2)s1,1.58µM,12.6µM,–,3.55µM,10.7µM
O=C(Nc1ccc(Cl)cc1)Nc1ccccc1Sc1ncc([N+](=O)[O-])s1,?,·,?,?,12µM
O=C(O)CCSc1nnc(COc2cccc3cccnc23)n1-c1ccccc1,–,–,–,–,–
Oc1c(Cl)cc(Cl)cc1C=Nc1ccc(N2CCOCC2)cc1,–,·,–,–,?
SMILES,Rab9 prom act,SMN2 splice up,ELG1 genotoxic,NPC1 promoter act,FLuc counter
O=C(Nc1ccncc1)c1ccc(Cl)cc1,–,·,–,–,?
CCOC(=O)N1CCN(C(=O)COc2cccc3c2CCN(Cc2cccc(C)c2)C3=O)CC1,–,–,–,–,–
CNC(C)C#Cc1ccc2oc3cccc(OC)c3c(=O)c2c1 (configuration not stated),?,·,?,–,15µM
Cn1c(SCC(=O)N2CCCC2)nc2ccccc2c1=O,–,–,–,–,–
CCn1c(O)c(/C=C2\C=Nc3ccccc32)sc1=O,1.41µM,22.4µM,6.51µM,?,2.69µM
CCc1cc(=O)n2c([nH]c3ccccc32)c1C#N,–,–,–,–,19µM
COc1cccc(/C=N/NC(=O)c2nc(-c3ccccc3)cc(-c3ccccc3)n2)c1,–,–,–,–,2.4µM
C=CCc1c(C)nc(-c2ccccc2)nc1N/N=C/c1ccccc1,–,–,–,–,9.5µM
Cc1ccc(-c2nnc(N3CCN(C(=O)CN4CCOCC4)CC3)c3ccccc23)cc1,–,–,–,–,–
Cc1ccccc1Nc1nc(-c2sc(NC(=O)c3ccco3)nc2C)cs1,–,–,–,–,?
CC(C)CNC(=O)COC(=O)c1c2c(nc3ccccc13)/C(=C/c1cccs1)CC2,–,·,–,–,5.4µM
Nc1nnc(-c2ccc(Cl)cc2Cl)s1,?,·,?,–,12µM
COc1ccc2oc(C(=O)Nc3nc(C)cs3)c(C)c2c1,5.6µM,·,?,2.5µM,0.6µM
CC(=O)Nc1ccc(NC(=O)c2ccc(NC(=O)c3ccccc3)cc2)cc1,–,·,–,–,–
O=C(NCc1cccc(Cl)c1)c1ccc2nc[nH]c2c1,–,–,–,–,–
C/C(=N\NC(=O)c1cccs1)c1ccc(C(=O)O)s1,–,·,?,–,–
O=C(CCc1nc2ccccc2[nH]1)N1CCN(C(=O)c2ccco2)CC1,–,·,–,–,–
CC(=O)Nc1ccc(C(=O)COC(=O)c2c(C)noc2C)c(F)c1,–,·,–,–,?
C/C(=N/NC(=O)c1cccs1)c1c(C)[nH]n(-c2nc3ccccc3s2)c1=O,2µM,11.2µM,?,2µM,0.601µM
COC(=O)c1cc(-c2ccc(OC)c(OC)c2)on1,–,·,–,–,–
Cc1cccc(Nc2nnc(SC3CCOC3=O)s2)c1C (configuration not stated),–,–,–,–,?
COc1ccccc1NC(=O)c1sc2nc3c(cc2c1N)CCCCCC3,·,–,·,·,–
CCc1ccccc1NC(=O)CSc1nc2ncccc2o1,·,·,·,·,–
O=c1cc(-c2ccccc2Cl)oc2c(NS(=O)(=O)c3cccc4nsnc34)ccc(O)c12,–,·,–,–,–
Cc1cc(CN2CCCC(C(=O)Nc3ccc(-c4nc5ccccc5[nH]4)cc3)C2)n[nH]1 (configuration not stated),?,·,–,?,15µM
SMILES,Rab9 prom act,SMN2 splice up,ELG1 genotoxic,NPC1 promoter act,FLuc counter
O=C(Nc1ccc2nn(-c3ccccc3)nc2c1)c1ccco1,3.5µM,4µM,?,2.8µM,?
COc1ccc(/C=N/NC(=O)c2cccc([N+](=O)[O-])c2)cc1O,–,–,–,–,21µM
CCOc1ccccc1C(=O)N/N=C/c1cccc2cccnc12,–,–,–,–,?
Cc1cccc(Cc2nnc(CCC(=O)NCc3ccncc3C)o2)c1,–,·,–,–,?
O=C(O)/C=C/C(=O)Nc1cccc2cccnc12,–,·,–,–,?
CCc1ccc(OCC(=O)Nc2ccncc2)cc1,–,·,–,–,10.7µM
N#Cc1ccc(-c2csc(NC3=NCCCCC3)n2)cc1,–,?,–,–,?
Cc1cc(CN(C)C(=O)c2cc(COc3ccc(F)cc3Cl)on2)n[nH]1,?,·,?,–,17µM
Cc1ccc(C(=O)Nc2ccc3cn[nH]c3c2)cc1S(=O)(=O)N1CCCCC1,?,–,–,?,21.3µM
